In PubChem BioAssay (NCATS):
Unmarked numbers belong to inactive results. Results filed as inconclusive are left out. The source made the active and inactive calls. Unless noted, calls come from the whole dose curve; as a rule, active = well fitted curve in the direction sought with a large enough effect; inconclusive = small, poorly fitted or top-dose-only effect, or another doubt; inactive = no such curve, though single readings can be large; an effect the other way counts as inactive or inconclusive.

Legend:
[1] = AP1 Signaling Pathway (AID 357; active = well fitted curve in either direction with a large enough effect, not every such curve was filed as active; note: % is set by controls: 0 for no effect and ±100 for the full control effect); settings: ME-180 AP-1-bla reporter, EGF-induced, beta-lactamase ratio, 5 h; at 7.69 µM (top of the series) unless noted
In short: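 ME-180 cells with beta-lactamase reporter under AP-1 response element, stimulated with EC50 EGF; compounds tested in titration series, 5 h at 37 °C. CCF4 substrate added 2.5 h at room temperature; 460/530 nm emission ratio gave %activity and AC50.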

[2] = biological target: Cytochrome P450 1A2 (Homo sapiens) (UniProt P05177); assay: p450-cyp1a2 (AID 410; calls by dose curve; note: potency is the fitted concentration of half-maximal effect)
In short: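 Luminescent readout of luciferin formed from Luciferin-ME by human CYP1A2; data normalized against complete inhibition by 57 uM furafylline. Enzyme 20nM, substrate 100uM at Km, 100mM KPO4 buffer, 60 min reaction at room temperature.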

[3] = Stat Signaling Pathway (AID 446; active = well fitted curve in either direction with a large enough effect, not every such curve was filed as active;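 note: ME-180 cervical cancer cells given 40 pM IL-6 alongside compound; SIE-controlled beta-lactamase reporter measured as 460/530 nm FRET emission ratio; % is set by controls: 0 for no effect and ±100 for the full control effect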)
In short: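 IL-6/STAT signaling read in ME-180 cells via an SIE beta-lactamase reporter. Stimulus was 40 pM IL-6 (its AC50) for 5 hrs, so both activation and inhibition register.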

[4] = biological target: Glucocorticoid receptor (Homo sapiens) (UniProt P04150); assay: GR-GFP Redistribution (AID 450;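 active = compounds whose dose series gives a full or clear partial fitted curve of increased nuclear translocation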; note: potency is the fitted concentration of half-maximal effect); settings: U2OS GR-GFP nuclear translocation, laser cytometry, 2 h
[5] = biological target: Glucocorticoid receptor (Homo sapiens) (UniProt P04150); assay: GR-EFC Redistribution (AID 451; calls by dose curve; note: potency is the fitted concentration of half-maximal effect); settings: CHO-K1 GR-EFC translocation, beta-gal luminescence, 2 h
In short: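 CHO-K1 cells stably expressing nuclear-localized β-gal enzyme acceptor and GR fused C-terminally to the enzyme donor fragment; ligand-driven nuclear translocation restores β-gal by complementation. Compounds titrated up to 46 uM final, 2 h at 37 °C; luminescence read.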

[6] = biological target: Mitogen-activated protein kinase 10 (Mus musculus) (UniProt Q61831); assay: JNK3 AlphaScreen Assay (AID 530; active = well fitted curve in either direction with a large enough effect, not every such curve was filed as active;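 note: kinase came from lysate of stimulated human HepG2 cells; signal reports phosphorylation of biotinylated GST-cJun 1-79 at Ser73 with 10 µM ATP; % is set by controls: 0 for no effect and ±100 for the full control effect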)
In short: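 Inhibitors reduce antibody binding to phosphorylated biotin-cJun, lowering AlphaScreen luminescence. Lysates from HepG2 cells pre-activated by IL-1beta plus TNF-alpha supplied JNK3; compounds were titrated.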

[7] = biological target: Cytochrome P450 3A4 (Homo sapiens) (UniProt P08684); assay: qHTS Assay for Activators of Cytochrome P450 3A4 (AID 885); note: nearly all actives have a fitted effect of over 65% in size
In short: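 Quantitative HTS format: compounds preincubated with 20nM human CYP3A4 and Luciferin-PPXE substrate at KM, reaction started by NADPH regeneration, stopped after 60 min, luciferase luminescence read 20 min later.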

[8] = biological target: Cytochrome P450 2D6 (Homo sapiens) (UniProt P10635); assay: qHTS Assay for Inhibitors and Substrates of Cytochrome P450 2D6 (AID 891); note: potency is the fitted concentration of half-maximal effect; nearly all actives have a fitted effect of over 60% in size
In short: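 Human CYP2D6 (5 nM) with 30 uM Luciferin-ME EGE (at Km) in 100 mM KPO4, compound preincubated 10 min, then NADPH regeneration system for 60 min at room temperature. Luciferin read by luminescence; normalized to 1.43 uM quinidine.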

[9] = biological target: Dual specificity protein kinase CLK4 (Homo sapiens) (UniProt Q9HAZ1); assay: qHTS Assay for Inhibitors of CDC-like Kinase 4 (Kinase-Glo Assay) (AID 1770); note: nearly all actives have a fitted effect of over 65% in size; note: potency is the fitted concentration of half-maximal effect
In short: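 Readout: Kinase-Glo luminescence from ATP left after a 4.5 h room-temperature reaction of 25 nM Clk4 with 100 uM RS peptide and 1 uM ATP (final). Buffer: 25 mM Tris pH 7.5, 10 mM MgCl2.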

[10] = biological target: Dual specificity protein kinase CLK4 (Homo sapiens) (UniProt Q9HAZ1); assay: qHTS Assay for Inhibitors of CDC-like Kinase 4 (ADP-Glo Assay) (AID 1771); note: nearly all actives have a fitted effect of over 70% in size; note: potency is the fitted concentration of half-maximal effect
In short: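 Luminescence from ADP-Glo reports ADP produced by 25 nM Clk4 acting on 100 uM RS repeat peptide with 1 uM ATP over 1 hr at room temperature; residual ATP is depleted before ADP is converted to ATP for detection.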

[11] = biological target: Lysosomal acid glucosylceramidase (Homo sapiens) (UniProt P04062); assay: Glucocerebrosidase-p2 (AID 348; in the data active = potency below about 10 µM; note: potency is the fitted concentration of half-maximal effect); settings: purified GBA, blue fluorogenic substrate, 40 min
In short: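 Compounds titrated from 0.6 nM upwards against 0.2 nM enzyme in pH 5.9 citric acid/KH2PO4, taurocholate, tween-20; blue fluorogenic substrate 80 uM, 40 min room temperature, stopped and read Ex 365/Em 440 for AC50.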

[12] = NFAT Signaling Pathway (AID 444; active = well fitted curve in either direction with a large enough effect, not every such curve was filed as active;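 note: carbachol stimulus at about its EC50 of 1 µM final; % is set by controls: 0 for no effect and ±100 for the full control effect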); settings: Jurkat NFAT-bla M1, carbachol, beta-lactamase ratio, 5 h; at 7.69 µM (top of the series) unless noted
In short: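 Jurkat cells carrying an NFAT-driven β-lactamase reporter and co-transfected muscarinic M1 receptor were treated with compound plus carbachol (1 uM final, an EC50 level) for 5 h at 37 °C. CCF4 loading followed for 1 h at RT; 460/530 nm ratio gave %activity.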

[13] = biological target: Cytochrome P450 2C19 (Homo sapiens) (UniProt P33261); assay: qHTS Assay for Inhibitors and Substrates of Cytochrome P450 2C19 (AID 899); note: potency is the fitted concentration of half-maximal effect; nearly all actives have a fitted effect of over 60% in size
In short: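 Human CYP2C19 (5nM) with Luciferin-H EGE at 10uM (its KM) in 50mM KPO4 was preincubated with compound for 10 min at 37C. NADPH regeneration started a 60 min 37C reaction. Luciferin was read by luminescence, normalized to 57uM ketoconazole.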

[14] = biological target: Ubiquitin carboxyl-terminal hydrolase 1 (Homo sapiens) (UniProt O94782); assay: Inhibitors of USP1/UAF1: Pilot qHTS (AID 504865); note: nearly all actives have a fitted effect of over 35% in size; note: potency is the fitted concentration of half-maximal effect
In short: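 1nM USP1/UAF1 + cpd, 15 min RT; start w/ Ub-Rho 150nM final; kinetic FL 480/540 nm, 6 reads q60 s. Buffer 50mM HEPES pH 7.8, 0.5mM EDTA, 1mM TCEP, 0.01% Tween-20, 0.1 mg/ml BSA.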

[15] = biological target: Cytochrome P450 3A4 (Homo sapiens) (UniProt P08684); assay: qHTS Assay for Inhibitors and Substrates of Cytochrome P450 3A4 (AID 884); note: nearly all actives have a fitted effect of over 50% in size; note: potency is the fitted concentration of half-maximal effect
In short: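 20 nM human CYP3A4 with 25 uM Luciferin-PPXE (at KM) in 200 mM KPO4, preincubated 10 min with compound; NADPH regeneration started a 60 min RT reaction. Luciferin detected by luminescence, normalized to 57 uM ketoconazole as full inhibition.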

[16] = biological target: 3',5'-cyclic-AMP phosphodiesterase 4B (Homo sapiens) (UniProt Q07343); assay: qHTS Assay for Inhibitors of PDE-IV (AID 607; active = well fitted activation curve with a large enough effect in the main read-out, with a control signal flat, not every such curve was filed as active; note: % of control where 0% means no effect)
In short: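 Live HEK293 cells with a modified cyclic nucleotide-gated (CNG) channel report intracellular cAMP via membrane-potential dye fluorescence (ex 535/em 590 nm). Endogenous PDE-IV was targeted. Compounds were tested at up to 22.9 uM final; RO 20-1724 100 uM served as control.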

[17] = qHTS Assay for Identification of Small Molecule Agonists for Hypoxia Response Element Signaling Pathway (AID 914; active = well fitted activation curve with a large enough effect in the signal ratio, with a control signal flat, not every such curve was filed as active; the % refers to the signal ratio; note: potency is the fitted concentration of half-maximal effect); settings: ME-180 (cervical carcinoma) HRE-bla reporter, beta-lactamase ratio, CoCl2, 17 h; activation: stronger effect = higher value
In short: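 Read-out: CCF4 FRET ratio of 460nm to 530nm emission (excitation 405nm) after 2.5 hours at room temperature, taken from HRE-bla ME-180 cells that had been exposed to compound and EC50 CoCl2 for 17 hours.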

Cytochrome P450 3A4 (Homo sapiens), sequence (P08684 whole entry, looked up): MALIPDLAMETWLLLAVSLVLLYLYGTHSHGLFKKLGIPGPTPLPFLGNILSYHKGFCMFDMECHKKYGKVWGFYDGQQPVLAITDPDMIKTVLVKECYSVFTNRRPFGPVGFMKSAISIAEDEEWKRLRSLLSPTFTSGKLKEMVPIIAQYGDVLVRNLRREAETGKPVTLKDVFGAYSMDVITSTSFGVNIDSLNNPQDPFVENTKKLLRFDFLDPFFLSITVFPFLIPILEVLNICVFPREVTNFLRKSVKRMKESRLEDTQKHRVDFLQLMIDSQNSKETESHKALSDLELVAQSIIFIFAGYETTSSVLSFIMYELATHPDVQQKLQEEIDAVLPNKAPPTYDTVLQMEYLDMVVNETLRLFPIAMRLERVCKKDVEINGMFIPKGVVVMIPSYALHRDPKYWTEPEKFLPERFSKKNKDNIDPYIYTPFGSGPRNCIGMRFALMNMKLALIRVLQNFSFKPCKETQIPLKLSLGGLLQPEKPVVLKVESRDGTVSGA
Dual specificity protein kinase CLK4 (Homo sapiens), sequence (Q9HAZ1 whole entry, looked up): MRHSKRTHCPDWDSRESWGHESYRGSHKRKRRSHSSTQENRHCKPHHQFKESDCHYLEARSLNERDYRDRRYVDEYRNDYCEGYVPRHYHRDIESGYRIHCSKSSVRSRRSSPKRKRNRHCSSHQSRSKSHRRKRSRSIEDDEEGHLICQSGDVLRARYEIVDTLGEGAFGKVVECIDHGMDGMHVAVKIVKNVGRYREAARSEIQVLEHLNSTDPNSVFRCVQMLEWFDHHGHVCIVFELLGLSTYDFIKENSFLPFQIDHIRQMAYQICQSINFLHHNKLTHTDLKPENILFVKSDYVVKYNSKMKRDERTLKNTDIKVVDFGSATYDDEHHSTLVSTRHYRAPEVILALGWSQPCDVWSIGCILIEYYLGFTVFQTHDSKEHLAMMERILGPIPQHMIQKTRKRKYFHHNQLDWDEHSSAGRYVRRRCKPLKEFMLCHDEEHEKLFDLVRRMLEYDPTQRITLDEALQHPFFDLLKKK
Lysosomal acid glucosylceramidase (Homo sapiens), sequence (P04062 whole entry, looked up): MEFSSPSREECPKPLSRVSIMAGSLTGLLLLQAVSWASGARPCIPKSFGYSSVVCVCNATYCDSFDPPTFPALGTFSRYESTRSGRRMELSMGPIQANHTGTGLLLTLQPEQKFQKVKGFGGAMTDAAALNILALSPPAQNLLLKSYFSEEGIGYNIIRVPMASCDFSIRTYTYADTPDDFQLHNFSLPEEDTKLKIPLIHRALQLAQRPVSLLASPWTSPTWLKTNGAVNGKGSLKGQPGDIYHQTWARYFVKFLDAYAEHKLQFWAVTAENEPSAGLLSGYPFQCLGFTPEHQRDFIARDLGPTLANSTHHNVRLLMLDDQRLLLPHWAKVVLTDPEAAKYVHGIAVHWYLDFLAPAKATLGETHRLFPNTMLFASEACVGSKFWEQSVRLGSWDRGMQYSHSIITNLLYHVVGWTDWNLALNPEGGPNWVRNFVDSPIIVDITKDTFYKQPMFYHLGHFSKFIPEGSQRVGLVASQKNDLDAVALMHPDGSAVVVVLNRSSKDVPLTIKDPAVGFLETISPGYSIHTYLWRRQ
Cytochrome P450 1A2 (Homo sapiens), sequence (P05177 whole entry, looked up): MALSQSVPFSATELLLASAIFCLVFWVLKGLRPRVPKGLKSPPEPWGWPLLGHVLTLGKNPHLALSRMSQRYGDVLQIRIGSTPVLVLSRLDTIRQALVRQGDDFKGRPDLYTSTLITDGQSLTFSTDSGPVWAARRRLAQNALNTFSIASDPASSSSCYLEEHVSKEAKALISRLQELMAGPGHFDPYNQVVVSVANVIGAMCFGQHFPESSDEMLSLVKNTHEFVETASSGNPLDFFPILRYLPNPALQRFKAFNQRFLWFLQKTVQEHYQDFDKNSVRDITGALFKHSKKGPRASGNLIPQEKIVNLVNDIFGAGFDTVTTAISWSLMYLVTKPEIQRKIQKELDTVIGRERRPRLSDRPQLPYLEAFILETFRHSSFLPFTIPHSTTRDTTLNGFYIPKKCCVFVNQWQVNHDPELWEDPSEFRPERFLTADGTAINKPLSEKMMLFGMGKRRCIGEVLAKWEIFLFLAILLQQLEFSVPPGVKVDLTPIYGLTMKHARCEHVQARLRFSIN
3',5'-cyclic-AMP phosphodiesterase 4B (Homo sapiens), sequence (Q07343 whole entry, looked up): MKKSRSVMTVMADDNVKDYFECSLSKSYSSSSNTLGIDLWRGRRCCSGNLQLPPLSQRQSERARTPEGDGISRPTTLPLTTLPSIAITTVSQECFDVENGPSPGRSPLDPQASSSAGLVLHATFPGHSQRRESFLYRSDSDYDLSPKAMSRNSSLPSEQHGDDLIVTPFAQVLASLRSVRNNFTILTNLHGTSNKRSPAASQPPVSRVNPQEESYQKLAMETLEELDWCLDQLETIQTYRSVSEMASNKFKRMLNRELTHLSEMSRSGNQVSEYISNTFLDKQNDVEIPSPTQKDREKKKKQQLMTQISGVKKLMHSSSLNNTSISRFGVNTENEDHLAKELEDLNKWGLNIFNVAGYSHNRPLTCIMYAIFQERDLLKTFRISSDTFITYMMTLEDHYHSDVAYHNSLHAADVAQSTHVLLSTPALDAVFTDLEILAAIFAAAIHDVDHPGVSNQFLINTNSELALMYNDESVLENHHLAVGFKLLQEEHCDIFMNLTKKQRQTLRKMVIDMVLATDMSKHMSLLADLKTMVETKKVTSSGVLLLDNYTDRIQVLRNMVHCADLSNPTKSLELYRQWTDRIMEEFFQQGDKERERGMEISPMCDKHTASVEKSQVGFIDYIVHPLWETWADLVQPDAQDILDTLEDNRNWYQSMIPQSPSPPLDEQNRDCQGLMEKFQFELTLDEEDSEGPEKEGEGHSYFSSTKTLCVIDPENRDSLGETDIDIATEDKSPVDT
Glucocorticoid receptor (Homo sapiens), sequence (P04150 whole entry, looked up, the tested form may be a part): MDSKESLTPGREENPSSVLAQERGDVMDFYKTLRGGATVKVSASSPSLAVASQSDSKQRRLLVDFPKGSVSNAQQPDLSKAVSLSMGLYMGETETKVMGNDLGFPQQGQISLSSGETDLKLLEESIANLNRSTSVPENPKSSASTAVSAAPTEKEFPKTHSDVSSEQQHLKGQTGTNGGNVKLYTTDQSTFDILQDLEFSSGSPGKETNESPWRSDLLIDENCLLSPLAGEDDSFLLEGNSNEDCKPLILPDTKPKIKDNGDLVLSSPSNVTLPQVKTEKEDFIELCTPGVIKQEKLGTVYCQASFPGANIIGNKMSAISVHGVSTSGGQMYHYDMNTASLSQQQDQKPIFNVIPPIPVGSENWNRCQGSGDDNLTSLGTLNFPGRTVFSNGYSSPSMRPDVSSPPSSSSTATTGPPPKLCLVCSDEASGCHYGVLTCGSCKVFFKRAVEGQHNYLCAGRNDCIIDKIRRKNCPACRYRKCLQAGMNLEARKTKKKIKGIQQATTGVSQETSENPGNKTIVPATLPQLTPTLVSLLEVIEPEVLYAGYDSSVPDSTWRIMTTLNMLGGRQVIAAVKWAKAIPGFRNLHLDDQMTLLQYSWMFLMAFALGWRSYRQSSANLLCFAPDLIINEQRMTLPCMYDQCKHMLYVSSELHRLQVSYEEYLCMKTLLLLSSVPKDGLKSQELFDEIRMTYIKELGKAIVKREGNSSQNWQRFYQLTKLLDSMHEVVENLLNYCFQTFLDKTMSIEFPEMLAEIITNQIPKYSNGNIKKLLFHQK
Cytochrome P450 2D6 (Homo sapiens), sequence (P10635 whole entry, looked up): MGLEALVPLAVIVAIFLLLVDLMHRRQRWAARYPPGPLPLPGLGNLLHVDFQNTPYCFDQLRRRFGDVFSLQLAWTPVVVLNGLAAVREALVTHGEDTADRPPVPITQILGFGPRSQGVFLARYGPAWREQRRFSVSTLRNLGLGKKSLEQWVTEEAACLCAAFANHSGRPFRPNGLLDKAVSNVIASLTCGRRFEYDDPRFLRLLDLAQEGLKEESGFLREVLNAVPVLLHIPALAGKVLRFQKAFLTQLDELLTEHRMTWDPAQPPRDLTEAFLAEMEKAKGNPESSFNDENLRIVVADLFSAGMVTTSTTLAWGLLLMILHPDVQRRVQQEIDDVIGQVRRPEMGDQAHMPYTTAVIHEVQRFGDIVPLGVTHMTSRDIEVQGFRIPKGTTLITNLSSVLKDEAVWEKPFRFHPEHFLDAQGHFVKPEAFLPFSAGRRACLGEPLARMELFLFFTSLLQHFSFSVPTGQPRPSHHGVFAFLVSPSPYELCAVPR
Cytochrome P450 2C19 (Homo sapiens), sequence (P33261 whole entry, looked up): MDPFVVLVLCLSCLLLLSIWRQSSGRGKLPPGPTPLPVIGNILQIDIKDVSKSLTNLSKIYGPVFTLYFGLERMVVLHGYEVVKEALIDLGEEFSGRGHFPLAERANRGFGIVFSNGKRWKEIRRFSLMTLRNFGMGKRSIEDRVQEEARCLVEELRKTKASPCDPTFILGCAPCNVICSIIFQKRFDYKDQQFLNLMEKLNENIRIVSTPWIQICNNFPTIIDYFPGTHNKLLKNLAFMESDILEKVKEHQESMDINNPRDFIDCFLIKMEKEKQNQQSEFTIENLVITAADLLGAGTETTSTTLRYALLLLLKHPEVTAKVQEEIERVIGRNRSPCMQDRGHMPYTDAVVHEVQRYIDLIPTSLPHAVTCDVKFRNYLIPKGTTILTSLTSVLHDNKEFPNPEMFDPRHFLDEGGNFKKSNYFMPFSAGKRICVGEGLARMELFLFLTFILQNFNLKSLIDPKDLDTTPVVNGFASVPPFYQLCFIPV

| SMILES | activity change, negative = inhibition [1] [%] | Potency [2] | outcome [3] | Potency [4] [µM] | Potency [5] [µM] | Potency [6] | outcome [7] | Potency [8] | Potency [9] | Potency [10] | Potency [11] | activity change, negative = inhibition [12] [%] | Potency [13] | Potency [14] | Potency [15] | Potency [16] | Potency [17] |
| --- | --- | --- | --- | --- | --- | --- | --- | --- | --- | --- | --- | --- | --- | --- | --- | --- | --- |
| CN(C)c1ccc(-c2nccc(NCc3cccs3)n2)cc1 | -18.4 | 0.398 µM (active) | inactive | > 46 | > 46 | inactive | inactive | 0.126 µM (active) | 8.91 µM (active) | 5.62 µM (active) |  |  |  |  |  |  |  |
| c1ccc(CNc2nc(-c3cccnc3)nc3ccccc23)cc1 | -20.2 | 0.398 µM (active) | inactive | > 46 | > 46 | inactive |  | 15.8 µM (active) | 7.08 µM (active) | 11.2 µM (active) | > 11.4 µM | -17.2 | 15.8 µM (active) |  |  |  |  |
| CN1CCN(c2ncnc3ccc(-c4cccc(C#N)c4)cc23)CC1 | -0.311 | 1.26 µM (active) | inactive | > 46 | > 46 |  | inactive |  | 15.8 µM (active) | 15.8 µM (active) | > 11.4 µM | -4.66 |  | inactive |  |  |  |
| COc1cccc(-c2nc(NC3CC3)c3ccccc3n2)c1 | -6.5 |  | inactive | > 46 | > 46 | inactive | inactive | 7.94 µM (active) | 7.08 µM (active) | 7.08 µM (active) | 2.73 µM (active) | 1.07 |  |  | 1.26 µM (active) |  |  |
| COc1cccc(-c2cncnc2NCCN2CCOCC2)c1 | 24.4 | 15.8 µM (active) | inactive |  | > 46 | inactive | inactive |  | inactive | inactive | > 11.4 µM |  |  | inactive |  | inactive | 2.51 µM (active) |
| COCCNc1ncnc2ccc(-c3ccccc3OC)cc12 | -6.49 | 2 µM (active) | inactive |  | > 46 | inactive | inactive |  | 15.8 µM (active) | 10 µM (active) | > 11.4 µM | 2.23 | 5.01 µM (active) |  |  | inactive |  |
| CN(C)c1nc(-c2cccc(C#N)c2)nc2ccccc12 | 2.42 |  | inactive |  | > 46 |  |  |  | 15.8 µM (active) | 15.8 µM (active) | > 11.4 µM |  |  | inactive |  |  |  |
| COc1ccc2[nH]cc(CCNc3ncncc3-c3ccoc3)c2c1 |  |  | inactive | > 46 | > 46 | inactive |  |  | 14.1 µM (active) | 15.8 µM (active) | > 11.4 µM | -12 |  |  |  | inactive |  |
| Cn1c(=O)c(-c2ccccc2)nc2cnc(N3CCOCC3)nc21 | -2.38 | 2 µM (active) | inactive | > 9.22 | > 46 |  |  |  | inactive | inactive | > 11.4 µM | 3.19 |  | inactive | inactive | inactive |  |
| COc1ccc2[nH]cc(CCNc3ncnc4ccc(-c5ccoc5)cc34)c2c1 |  | 0.316 µM (active) | inactive | > 46 | > 46 | inactive | inactive | 5.01 µM (active) | 0.794 µM (active) | 0.708 µM (active) | > 11.4 µM | 0.633 | 7.94 µM (active) | inactive | 3.98 µM (active) | inactive |  |
| FC(F)(F)c1ccccc1-c1nc(NCc2cccnc2)c2ccccc2n1 | 5.72 | 2 µM (active) | inactive | > 46 | > 46 | inactive | inactive |  | inactive | inactive | > 11.4 µM | 3.45 | 3.98 µM (active) | 12.6 µM (active) | 2 µM (active) |  |  |
| COc1ccc(-c2nc3cnc(N4CCOCC4)nc3n(-c3ccc(OC)cc3)c2=O)cc1 | -5.89 | 10 µM (active) | inactive | > 9.22 | > 46 |  |  |  | inactive | inactive | > 11.4 µM |  |  |  |  | inactive | 3.16 µM (active) |
| COc1cccc(-c2cncnc2NCCc2c[nH]c3ccc(OC)cc23)c1 |  | 2 µM (active) |  | > 46 | > 46 |  | inactive | 2.51 µM (active) | 20 µM (active) | 22.4 µM (active) | > 11.4 µM |  | 0.316 µM (active) |  | 0.501 µM (active) | inactive |  |
| CCNc1ncc2nc(C)c(=O)n(CCc3ccccc3)c2n1 | -15.2 | 1.58 µM (active) | inactive | > 9.22 | > 46 | inactive | inactive |  | 7.94 µM (active) | 7.94 µM (active) | > 11.4 µM | -12.8 | 0.316 µM (active) | inactive |  |  |  |
